Screens (PubChem BioAssay)
This is a sample that favours compounds with a hit; in the whole collection about 4.3% have one here.
Peg3 prom inh: reduces Peg3 promoter-driven luciferase expression in HeLa. HeLa PEG-Prom luciferase reporter, luminescence, overnight. inhibition, % at 20 µM. 360,000 compounds, 1.7% hits. AID 588405;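 active = inhibition of at least 50% at 20 µM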
KKLEB cytotox: CF airway cell cytotoxicity counter-screen | AID 602141 | KKLEB CF airway cells viability, ATPlite luminescence, overnight; hits give low values; cells stimulated with P. aeruginosa culture filtrate | activity change (cytotoxicity), % at 5 µM | 360,000 compounds, 0.36% hits;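 active = corrected activity change at or below -50% at 5 µM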
TRPM1 prom inh: MITF TRPM1 promoter inhibition in SK-MEL-5 cells. SK-MEL-5 TRPM1 promoter luciferase, 24 h. inhibition, % at 12.5 µM. 330,000 compounds, 0.83% hits. AID 488899;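 active = mean inhibition across replicates of 60% or more, whatever share of single replicates reaches that level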
CF NFkB block: blocks PAF-induced NF-kB reporter in cystic fibrosis cells; 360,000 compounds, 0.86% hits; KKLEB NF-kB-GFP reporter, GFP fluorescence overnight; inhibition, % at 5 µM; AID 588850;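 active = at least 50% inhibition at 5 µM, scaled per plate between neutral and stimulator controls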;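 also: PAF is a Pseudomonas aeruginosa culture filtrate used as stimulus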
HIF-2a inh: blocks HIF-2a reporter activity | 786-0 RCC cells HIF-2a reporter, luciferase luminescence, overnight | inhibition, % at 18.8 µM | 360,000 compounds, 0.72% hits;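 active = inhibition of the luminescence signal of 40% or more relative to plate controls, in a single-dose primary screen at 18.75 µM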
CHOP inhibitor: blocks CHOP induction under ER stress. AID 2732. inhibition, % at 10 µM. 220,000 compounds, 3.8% hits. CHO-K1 CHOP-promoter luciferase, tunicamycin-induced, 15-18 h;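 active = compounds that reduced the stress-induced luciferase reporter signal by more than about 70% of percent inhibition, limit read from the data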
Large screens that a line does not name were inactive.

CN(C)S(=O)(=O)c1ccc2c(c1)Cc1cc(S(=O)(=O)N(C)C)ccc1-2	none (no result: CHOP inhibitor)
COc1ccc(-n2ccnc2SCC(=O)NC2CCCC2)cc1	none (no result: CHOP inhibitor)
O=C(Nc1cccc(Cl)c1)c1nc[nH]c1C(=O)NCCCNC(=O)c1[nH]cnc1C(=O)Nc1cccc(Cl)c1	Peg3 prom inh 57 (no result: CHOP inhibitor)
CCOc1ccc(/C=C/C(=O)c2cc(Br)ccc(=O)c2O)cc1	CHOP inhibitor 90.7
C=CCn1c(SCC(=O)Nc2ccccc2OC)nc2c([nH]c3ccccc32)c1=O	KKLEB cytotox -57, CF NFkB block 55 (no result: CHOP inhibitor)
COc1ccc(N2CCN(C(CNC(=O)C(=O)NCCC3=CCCCC3)c3ccco3)CC2)cc1 (configuration not stated)	CHOP inhibitor 87
CC(C)c1ccc(-c2nc(N3CCCCC3)[nH]c(=O)c2C#N)cc1	none
Cc1ccc(NC(=O)CCSc2nnnn2-c2ccc3c(c2)OCO3)cc1C	CHOP inhibitor 73
C=CCNc1oc(Cc2cccc3ccccc23)nc1C#N	none
Cc1ccc(S(=O)(=O)c2c(C)nn(C(C)(C)C)c2OC(=O)CC(C)C)cc1	CHOP inhibitor 80.4
O=S1(=O)N[C@@H](Cc2ccccc2)COc2cccc(N3CCC[C@@H]3CO)c21	none (no result: Peg3 prom inh, KKLEB cytotox, TRPM1 prom inh, CF NFkB block, CHOP inhibitor)
O=c1ccc(-c2ccc([N+](=O)[O-])cc2)nn1-c1ccccc1	none
C=CCNc1sc(C(=O)c2ccccc2)c(N)c1-c1nc2ccccc2s1	CHOP inhibitor 82
COc1cc(Cl)c(NC2=CC(=O)C(=O)c3ccccc32)c(OC)c1	TRPM1 prom inh 96, CF NFkB block 83 (no result: CHOP inhibitor)
CCOC(=O)c1nnc(-c2cccs2)nc1Oc1ccccc1C(=O)OC	none
O=C(N/N=C/c1ccc(Cl)c([N+](=O)[O-])c1)c1cc(-c2ccccc2)nc2ccccc12	Peg3 prom inh 108
CCNc1nc(NCC)n2c(SC(C(=O)Nc3cc(Cl)cc(Cl)c3)c3ccccc3)nnc2n1 (configuration not stated)	Peg3 prom inh 76, CHOP inhibitor 90
Cc1ccc(CN2CCN(CC(=O)NCCCN3CCN(c4ccc(F)cc4)CC3)C2=O)cc1	CHOP inhibitor 72.6
COc1ccc(C(=O)NCC(=O)OCCOc2ccc(Cl)cc2)cc1OC	none (no result: CHOP inhibitor)
Cc1ccc(C)c(OCCn2cc(/C=C(\C#N)C(=O)NCc3ccco3)c3ccccc32)c1	KKLEB cytotox -58, CF NFkB block 57
Cc1ccccc1OCc1nc2ccccc2c(=O)n1/N=C/c1c[nH]c2ccccc12	CHOP inhibitor 88.0
O=C(c1ccccc1)c1cccn1CC(=O)N1CCCCCC1	none
CCCC1SCC(C)(C)NC1=O (configuration not stated)	none (no result: CHOP inhibitor)
CCNc1sc(C(=O)c2cccs2)c(N)c1C#N	none
O=C(CSc1nnc(NC(=O)c2ccccc2Cl)s1)Nc1ccc2c(c1)oc1ccccc12	CHOP inhibitor 71 (no result: Peg3 prom inh, KKLEB cytotox, TRPM1 prom inh, CF NFkB block, HIF-2a inh)
Cc1ccc(C(=O)O/N=C(\N)c2ccccn2)cc1C	Peg3 prom inh 76.0 (no result: CHOP inhibitor)
Nc1cc(=O)nc(SCC(=O)Nc2ccccc2)n1-c1ccccc1	none
O=C(c1ccoc1)N1CCCC(N2CCN(c3cccc(Cl)c3)CC2)C1 (configuration not stated)	none (no result: CHOP inhibitor)
COc1ccc(CCNC(=O)CN2CCN(c3ccccc3Cl)CC2)cc1	none
O=C(CO)c1c[nH]c2ccccc12	Peg3 prom inh 107 (no result: TRPM1 prom inh, CHOP inhibitor)
Oc1ccc(/C=N/N(Cc2ccccc2)c2ccccc2)c(O)c1O	CHOP inhibitor 80.4
O=S(=O)(NCCOCC(F)(F)C(F)F)c1ccc2oc3ccccc3c2c1	CHOP inhibitor 85
Cc1ccc(Oc2nccc(-c3ccc(Cl)cc3)n2)cc1	CHOP inhibitor 78
O=C1Nc2ccccc2-c2nnnn2C1N1CCCCC1 (configuration not stated)	none (no result: Peg3 prom inh, KKLEB cytotox, TRPM1 prom inh, CF NFkB block, CHOP inhibitor)
O=C(NC(Cc1ccccc1)C(=O)O)/C(=C\c1ccccc1)NC(=O)c1ccc(Br)o1 (configuration not stated)	none (no result: CHOP inhibitor)
CCc1nc2c(OCCOc3ccc(F)cc3)cccn2c1N(C)C(=O)CC(C)C	none (no result: TRPM1 prom inh, CHOP inhibitor)
CN(C)c1ccc(C=C2C=Cc3ccccc32)cc1	none (no result: CHOP inhibitor)
COc1ccc(C(=O)NNC2=Nc3cccc4cccc2c34)cc1	none
CCc1ccc2[nH]c(=O)c(CN(Cc3nnnn3C3CCCC3)C3CCCCC3)cc2c1	CHOP inhibitor 78
Cn1cc(Cc2ccc(C(=O)N3CCCCC3)cn2)c2ccccc21	none (no result: TRPM1 prom inh, CHOP inhibitor)
Oc1ccc(CN2CCCCC2)c2cccnc12	none
N#CC1=C(N)Oc2cc(O)c(C=Nc3ccccc3)cc2C1c1ccccc1 (configuration not stated)	none
Cc1cccc(-c2csc(N)c2C(=O)OC(C)C)c1	CHOP inhibitor 74
CC(C)COc1ccc(C(=O)OC2CC(C)(C)OCC2CN(C)C)cc1 (configuration not stated)	CHOP inhibitor 70.6
Cc1ccc(-c2cc(-c3ccccc3Cl)c(C#N)c(N)n2)o1	none
O=[N+]([O-])c1cc(S(=O)(=O)Nc2ccccc2)ccc1NCc1ccccc1	CHOP inhibitor 92
CC(C)(C)C(=O)/C=C1\NC(=O)CS1	none
O=C(CN1CCC(n2nnc3cc(C(F)(F)F)ccc32)CC1)Nc1ccc2c(c1)CCC2	CHOP inhibitor 78
CCOc1ccc(-c2cn3ccccc3n2)cc1	KKLEB cytotox -51.3
Cc1ccc(-c2nc(C#N)c(NCc3cccc4c3OCO4)o2)cc1	none
Cc1c(NC(=O)COc2ccc(C(C)C)cc2)c(=O)n(-c2ccccc2)n1C	none (no result: CHOP inhibitor)
CC(C)C(=O)NC(c1ccco1)c1ccc2cccnc2c1O (configuration not stated)	Peg3 prom inh 53, TRPM1 prom inh 76 (no result: CHOP inhibitor)
O=C(NC1CCN(Cc2ccc(Cl)cc2)CC1)c1cn(-c2ccccc2)nc1-c1cccnc1	none (no result: CHOP inhibitor)
COc1ccccc1NS(=O)(=O)c1ccc2ccccc2c1	none (no result: CHOP inhibitor)
O=C(CSc1nc2ccccc2c(=O)n1-c1ccccc1)c1c[nH]c2ccccc12	CHOP inhibitor 76
CCOC(=O)C(Cc1nc(OCc2ccccc2)cc(OCc2ccccc2)n1)=NO	Peg3 prom inh 55 (no result: CHOP inhibitor)
CC(=O)c1ccc(N(C(=O)CNC(=O)c2cccs2)C(C(=O)NCC2CCCO2)c2ccccc2)cc1 (configuration not stated)	Peg3 prom inh 93.9 (no result: CHOP inhibitor)
Cc1ccc([C@H]2N[C@]3(CCCN(Cc4ccc(F)cc4)C3=O)[C@H]3C(=O)N(C)C(=O)[C@@H]23)cc1	none (no result: TRPM1 prom inh, CHOP inhibitor)
O=C(Nc1cc(Cl)ccc1O)c1snnc1-c1ccccc1	CHOP inhibitor 82.1
CCCCN(CC)CCNC(=O)c1cc2c(=O)n(CC)c3ccccc3c2s1	none (no result: CHOP inhibitor)
CCCN(CCC)Cc1c(C(=O)OCC)nnn1-c1nonc1N	CHOP inhibitor 86
CC(C)CC(C(=O)NC1CCCC1)N(Cc1ccc2c(c1)OCO2)C(=O)c1snc(C(N)=O)c1N (configuration not stated)	CHOP inhibitor 81
